Assay outcomes: PubChem, National Center for Advancing Translational Sciences (NCATS)
This is a sample that favours compounds with a hit; in the whole collection about 8% have one here.
RORg inh = qHTS for inhibitors of ROR gamma transcriptional activity; Drosophila S2 Gal4-RORgamma UAS-luciferase reporter, 20 h; Nuclear receptor ROR-gamma (Mus musculus), P51450; hit rate 5.4% among 310,000; Potency, µM (titrated, usually from 53.6 µM), without a hit: at the top dose activity change, negative = inhibition, hits mostly inhibitors; AID 2551, 2010; also: potency is read from the fitted curve at half-maximal effect; nearly all actives have a fitted effect of over 60% in size
Target sequence (P51450 whole entry, looked up, the tested form may be a part): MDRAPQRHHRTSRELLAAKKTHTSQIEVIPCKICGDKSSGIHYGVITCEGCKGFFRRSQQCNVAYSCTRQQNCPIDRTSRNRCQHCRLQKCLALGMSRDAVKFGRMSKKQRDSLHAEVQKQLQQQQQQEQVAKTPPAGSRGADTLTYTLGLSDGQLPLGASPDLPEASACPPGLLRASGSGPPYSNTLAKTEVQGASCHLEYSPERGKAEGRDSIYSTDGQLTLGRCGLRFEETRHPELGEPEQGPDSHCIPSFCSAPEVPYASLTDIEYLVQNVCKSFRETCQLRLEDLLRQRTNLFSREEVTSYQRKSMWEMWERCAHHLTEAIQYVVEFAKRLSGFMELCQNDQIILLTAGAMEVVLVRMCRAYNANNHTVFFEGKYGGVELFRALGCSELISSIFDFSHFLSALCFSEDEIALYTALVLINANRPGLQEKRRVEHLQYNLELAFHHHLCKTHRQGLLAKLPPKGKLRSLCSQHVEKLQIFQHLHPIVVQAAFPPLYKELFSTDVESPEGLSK
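Drosophila Schneider cells stably carrying a metallothionein-driven Gal4 DBD–ROR gamma fusion and a UAS-Photinus luciferase reporter were exposed to compound for 1 hr, then induced with copper sulfate (700 uM final) for 20 hr at ambient temperature before luminescence reading.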
Gal4-VP16 FLuc = VP16 counterscreen qHTS for inhibitors of ROR gamma transcriptional activity; Drosophila S2 Gal4-VP16 UAS-luciferase, luminescence, 20 h; Potency, µM (highest dose often 53.6 µM), for inactives: at the top dose activity, negative = inhibition, usual class: inhibitors; hit rate 3.5% among 310,000; AID 2546, 2010;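 also: Gal4-VP16 expression switched on by copper sulfate through the metallothionein promoter; potency is read from the fitted curve at half-maximal effect; nearly all actives have a fitted effect of over 50% in size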
TSHR antag = Antagonists of the Thyroid Stimulating Hormone Receptor: HTS campaign | Thyrotropin receptor (Homo sapiens), P16473 | TSHR-expressing cells, TSH-stimulated cAMP HTRF, 2 h; hits give low values | activity change, negative = inhibition, % at 11.5 µM | hit rate 0.2% among 330,000 | AID 504810, 2011;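 active = activity change below a set negative limit, meaning inhibition stronger than a set level, cut at about -70% in these data; inconclusive = activity change between two set negative limits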
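Read-out is FRET at 665 nm (cryptate excitation 337 nm) from a cryptate-tagged anti-cAMP antibody, competed by cell cAMP against cAMP-d2. Compounds are tested on freshly harvested TSHR cells challenged with 4nM TSH (EC80) for 2 hours at 37 deg C.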
FBPA coupling cs = qHTS Assay for Inhibitors of Fructose-1,6-bisphosphate Aldolase from Giardia Lamblia: Coupling assay counterscreen; coupling enzyme system counterscreen, AmpLite Red fluorescence; activity change, negative = inhibition, % at 58.2 µM, hits read low; hit rate 0.67% among 290,000; in the data active = activity change below about -30%
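Counterscreen lacking aldolase: glyceraldehyde-3-phosphate coupling-enzyme reagent preincubated 10 min at RT with compound (at 57.5 uM final), then substrate/coupling system with AmpLite Red added; fluorescence read at 525/598 nm after 20 min RT.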
ELG1 DNA repair = qHTS screen for small molecules that inhibit ELG1-dependent DNA repair in human embryonic kidney (HEK293T) cells expressing luciferase-tagged ELG1 | Potency, µM (top dose mostly 46.1 µM), for inactives: at the top dose activity change, negative = inhibition, most hits filed as inhibitors | HEK293T ELG1-luciferase reporter, luminescence, 16 h; DNA damage induced by 5-fluorouridine | hit rate 2.3% among 330,000; also: potency is read from the fitted curve at half-maximal effect; nearly all actives have a fitted effect of over 55% in size
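Step one: seed 2,000 cells per well. Step two: pin-transfer compound or DMSO alongside 5-fluorouridine. Step three: incubate 16 hr, 37 °C, 5% CO2. Step four: add ONE-Glo, wait 30 min, read luminescence.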
* marks the source's active call; other numbers are inactive results; u = inconclusive; x = no result given; [ ] = another dose, or the depositor's remark. Unless noted, calls follow the shape of the dose curve; as a rule, active = well fitted curve in the direction sought with a large enough effect; inconclusive = small, poorly fitted or top-dose-only effect, or another doubt; inactive = no such curve, though single readings can be large; an effect the other way counts as inactive or inconclusive. % is scaled to controls: 0 for no effect and ±100 for the full control effect.

SMILES	RORg inh	Gal4-VP16 FLuc	TSHR antag	FBPA coupling cs	ELG1 DNA repair
CCOC(=O)N1CCN(C(=S)NC(=O)C2CCCC2)CC1	-34.7%	-7.5%	-2.6	4.2	15.4%
COc1cccc(NC(=S)NC2CC3CCCC(C2)N3CC(C)C)c1 (stereo unspecified)	10µM*	6.9%	5.6	0.5	10.5%
COc1ccc(S(=O)(=O)n2cnc3cc(C)c(C)cc32)cc1	29.3%	-15.3%	-8.5	-1.7	13µM*
COc1ccc(CN=C2NC(=O)CC(C(=O)Nc3ccc(Cl)cc3)S2)cc1 (stereo unspecified)	u	-2.0%	6.4	-1.0	-5.6%
CN(C)CCCN(C(=O)c1ccco1)c1nc(-c2ccc(Cl)cc2)cs1	-2.1%	u	-121.2*	0.0	6.2%
CCN(CC)C(=O)CN1CCC(c2nc3cc(C)c(C)cc3[nH]2)CC1	-5.5%	4.0%	8.8	0.1	34.0%
Cc1ccc(C)c(NC(=O)CSc2n[nH]c(-c3ccccn3)n2)c1	6.31µM*	u	-1.4	-3.4	u
COC(=O)N1CCC2(CCCN(C(c3ccccc3)c3ccccc3)C2)CC1	17.7%	-12.1%	x	2.5	x
CC(=O)NC(Cc1ccc(C)cc1)C(=O)NC1CCN(C(=O)NCc2ccccc2)CC1 (stereo unspecified)	-5.4%	7.8%	-2.8	-3.9	0.1%
C=CCn1c(SCC(=O)Nc2cccc(S(N)(=O)=O)c2)nnc1C1CCCCC1	x	x	-13.1	x	-5.2%
COc1ccccc1NC(=S)NCc1ccccc1	14.1µM*	u	-12.3	-1.4	-1.4%
COc1ccc(NC(=O)N2CCCC2C(=O)NCCc2ccccc2)cc1 (stereo unspecified)	12.3%	-5.7%	3.7	0.1	13.0%
CC1CCCN(C(=S)Nc2ccc(F)cc2)C1 (stereo unspecified)	8.91µM*	1.1%[10 µM]	12.8	3.7	-14.2%
CN(C)/C=N/NC(=O)c1ccccc1	1.3%	-19.1%	7.1	-0.6	8.4%
COC(=O)c1sc(=S)sc1C(=O)OC	14.1µM*	u	3.4	1.2	10.8%
CC1CC(C)(C)NC(=S)N1CCC(=O)N1c2ccccc2CC1C (stereo unspecified)	3.98µM*	17.8µM*	18.0	0.5	19.3%
C=CCOc1ccc(C2NC(=S)NC3=C2CCc2ccccc23)cc1 (stereo unspecified)	3.55µM*	12.6µM*	-5.0	-1.6	5.17µM*
COc1ccc(C(=O)OCC(=O)c2c[nH]c3ccccc23)cc1OC	x	x	-6.4	x	u
COCCCNC(=O)C[C@H]1C[C@H](C(=O)N2CCCCC2)[C@@]2(CCc3ccccc3)c3[nH]c4ccc(Cl)cc4c3CCN2C1=O	x	x	-9.0	x	20.6µM*
COc1ccc(NC(=O)COC(=O)CCc2ccc(S(=O)(=O)N3CCOCC3)cc2)cc1OC	x	x	-9.2	x	u
Cc1cc(-c2nnc(SCCC(=O)Nc3ccccc3)o2)no1	14.1µM*	u	-3.3	x	u
C/C(=C\c1ccccc1)C(=O)N1CCN(Cc2ccc3c(c2)OCO3)CC1	23.6%	-14.3%	0.1	9.4	7.3µM*
CCOc1ccc(NS(=O)(=O)c2cc(OC)ccc2OC)cc1	-2.1%	2.1%	7.1	3.3	-4.1%
O=C(CN1C(=O)c2ccccc2C1=O)Nc1ccc(-c2nc3ccccc3o2)cc1	-2.6%	-2.0%	3.0	-1.8	u
CN(NC(=O)c1ccco1)c1nc2ccccc2nc1C(F)(F)F	u	17.3%	-76.1*	1.9	0.4%
SMILES	RORg inh	Gal4-VP16 FLuc	TSHR antag	FBPA coupling cs	ELG1 DNA repair
O=C(CCc1nc2sc3c(c2c(=O)[nH]1)CCCC3)N1CCN(c2ccccc2)CC1	x	x	-8.7	x	11.4%
Cc1ccc(-c2noc(-c3cc4ccccc4oc3=O)n2)cc1	8.8%	1.3%	7.6	3.0	u
COc1ccc(-c2cc(=O)c3c(OC(C)=O)cc(OC(C)=O)cc3o2)cc1	u	-26.1%	x	1.8	x
CC(=O)Nc1ccc(C(=O)Nc2ccc(S(=O)(=O)N3CCOCC3)cc2)cc1	19.9%	3.1%	-5.0	-1.0	u
COc1ccccc1N1CCN(C(=O)c2cccc3c(=O)c(C)c(-c4ccccc4)oc23)CC1	u	-0.9%	-3.8	5.5	20.6µM*
CCc1ccccc1OC[C@@H](O)CN[C@H]1CCCc2ccccc21	7.08µM*	14.1µM*	4.6	-0.5	-5.7%
Nc1cccn2c(-c3ccc(Cl)cc3)cnc12	-13.8%	2.1%	6.0	-30.9*	u
O=C(COc1ccccc1)Nc1nnc(-c2ccc3c(c2)CCCC3)o1	5.62µM*	3.55µM*	-3.9	1.0	u
CCOC(=O)/C(=N\Nc1ncnc2ccccc12)c1ccc(C)cc1	5.62µM*	12.6µM*	-7.8	-6.0	u
COc1cc(CCC(=O)N2CCN(c3ccccc3)CC2)cc(OC)c1OC	-10.5%	0.7%	-11.2	-0.8	0.3%
COc1ccc(NC(=S)/N=C(\N)Nc2nc(C)c3ccc(C)cc3n2)cc1	0.631µM*	2µM*	6.3	-1.0	u
CCOc1cccc2sc(N3CCN(C(=O)c4ccc5ncsc5c4)CC3)nc12	x	x	-3.1	x	-11.6%
FC(F)(F)c1ccc(Cl)c(NC(=S)NC2CC2)c1	15.8µM*	17.8µM*	-4.3	-0.4	u
Cc1cc(Br)c(NC(=O)CSc2n[nH]c(N)n2)c(Br)c1	x	x	x	x	0.9%
CCC12CN3CC(CC)(CN(C1)C3c1c(O)ccc3ccccc13)C2=O (stereo unspecified)	u	u	6.5	-35.8*	-1.8%
CN(Cc1c(C(=O)N/N=C/c2cccs2)nnn1-c1nonc1N)c1ccccc1	5.62µM*	u	-7.4	-13.9	0.6%
